Compounds with a hit are over-represented: about 7.4% of the library has one in this group of screens.
Rab9 promoter act – qHTS Assay for Rab9 Promoter Activators; Potency, µM (highest dose often 9.22 µM), inactives show at the top dose activation, negative = inhibition, most hits filed as activators; hit rate 2.8% among 320,000; Huh7 Rab9 promoter-luciferase reporter, luminescence, 24 h; further: % of control where 0% means no effect; nearly all actives have a fitted effect of over 60% in size
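Huh7 cells stably carrying a Rab9 promoter-luciferase reporter, 1500 cells per well in OP-MEM I with 10% FBS, treated with compound 24 hours at 37C. Luciferase activity read by luminescence after 10 minutes with Amplite reagent.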
SMN2 splice up – qHTS Assay for Enhancers of SMN2 Splice Variant Expression; HEK293 SMN2-luciferase splicing reporter, luminescence, 30-36 h; Potency, µM (top dose mostly 46.1 µM), without a hit: at the top dose activity change, positive = activation, hits mostly activators; hit rate 2.8% among 210,000; further: % of control where 0% means no effect; nearly all actives have a fitted effect of over 55% in size
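HEK293 cells carry an SMN2 […]–luciferase reporter in which exon 7 inclusion puts luciferase in frame. Cells were plated 10-12 h before compound addition, then incubated 30-36 h at 37C. ONE-Glo luminescence was read; sodium butyrate at 4.5 mM final served as control.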
NPC1 promoter act – qHTS Assay for NPC1 Promoter Activators; Potency, µM (highest dose often 9.22 µM), for inactives: at the highest dose activation, hits mostly activators; hit rate 2.4% among 320,000; Huh7 NPC1 promoter luciferase reporter, 24 h; further: % of control where 0% means no effect; nearly all actives have a fitted effect of over 60% in size
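NPC1 promoter–luciferase Huh7 cells; 24 h compound; luminescence.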
FLuc modulator – qHTS profiling assay for firefly luciferase inhibitor/activator using purifed enzyme and Km concentrations of substrates (counterscreen for miR-21 project); Luciferin 4-monooxygenase (Photinus pyralis), P08659; purified FLuc, Km substrates, luminescence inhibition; Potency, µM (top dose mostly 57.5 µM), for the others: at the highest dose activity change, negative = inhibition, hits mostly inhibitors; hit rate 6.9% among 360,000; AID 588342, 2011;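 further: plate controls were vehicle for no effect and reference inhibitor for full effect; nearly all actives have a fitted effect of over 55% in size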
Target sequence (P08659 whole entry, looked up): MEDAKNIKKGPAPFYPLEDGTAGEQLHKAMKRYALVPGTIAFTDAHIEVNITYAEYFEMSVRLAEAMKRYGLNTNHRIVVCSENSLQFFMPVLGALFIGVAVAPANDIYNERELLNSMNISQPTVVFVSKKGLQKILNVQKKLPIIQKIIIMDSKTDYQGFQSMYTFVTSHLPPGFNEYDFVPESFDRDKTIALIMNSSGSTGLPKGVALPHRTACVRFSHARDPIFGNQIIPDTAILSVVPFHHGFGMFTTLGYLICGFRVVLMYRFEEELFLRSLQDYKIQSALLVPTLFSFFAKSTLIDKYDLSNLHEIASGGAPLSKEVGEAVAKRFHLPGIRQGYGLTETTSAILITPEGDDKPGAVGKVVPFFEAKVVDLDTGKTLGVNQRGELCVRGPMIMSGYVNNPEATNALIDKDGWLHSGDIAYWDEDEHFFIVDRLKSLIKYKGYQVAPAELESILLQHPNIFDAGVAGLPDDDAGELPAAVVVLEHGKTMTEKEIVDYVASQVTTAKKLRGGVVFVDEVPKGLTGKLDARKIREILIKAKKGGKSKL
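Biochemical qHTS of compounds, final roughly 60 µM downward over six points, against 10 nM purified firefly luciferase using Km concentrations of substrates (10 uM D-luciferin, 10 uM ATP) in Tris acetate pH 7.5 buffer; luminescence output.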
Luc counter – Counterscreen for Luciferase (Kinase-Glo TM) Inhibition | Kinase-Glo luciferase, ATP luminescence, 8 min | Potency, µM (series often up to 38.3 µM), for inactives: at the top dose activity change, negative = inhibition, usual class: inhibitors | hit rate 0.28% among 200,000; further: on the % scale 0 is the no-effect control and ±100 the full control effect; nearly all actives have a fitted effect of over 60% in size
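Recombinant Kinase-Glo luciferase, 10 uM ATP (linear range), luciferin; imidazole pH 7.2 / KCl / MgCl2 / Tween / BSA buffer; 8 min RT; luminescence.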
ELG1 genotoxic – qHTS screen for small molecules that induce genotoxicity in human embryonic kidney (HEK293T) cells expressing luciferase-tagged ELG1; HEK293T ELG1-luciferase reporter, luminescence, 16 h; hit rate 1.3% among 330,000; Potency, µM (doses to about 46 µM), for the others: at the top dose activity change, positive = activation, actives largely listed as activators; further: % of control where 0% means no effect; nearly all actives have a fitted effect of over 60% in size
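Genotoxic stress is detected as increased luminescence from luciferase-tagged ELG1 in HEK293T cells, measured with ONE-Glo after a 16 hr treatment at 37 °C.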
* hit, by the source's call; ? = inconclusive; / = no result shown; [ ] = remark or other dose. The call rests on the fitted dose curve; in most records, active means well fitted curve in the direction sought with a large enough effect; inconclusive means small, poorly fitted or top-dose-only effect, or another doubt; inactive means no such curve, though single readings can be large; an effect the other way counts as inactive or inconclusive. Potency means the concentration at half of the fitted maximal effect.

SMILES | Rab9 promoter act | SMN2 splice up | NPC1 promoter act | FLuc modulator | Luc counter | ELG1 genotoxic
O=S(=O)(NCCc1csc2nc(-c3ccccc3)nn12)c1ccc(Oc2ccccc2)cc1 | / | / | / | -15.0% | / | /
Cc1ccc(CSc2ncc(Cl)c(C(=O)NCCc3ccc(S(N)(=O)=O)cc3)n2)cc1 | / | -20.8% | / | -11.9% | / | /
Cc1ccc(NC(=O)CN2C(=O)NC(C)(c3ccc(Cl)cc3)C2=O)cc1 (stereo not given) | -2.3% | / | -2.5% | 0.5% | / | -5.8%
O=C(c1ccc2c(c1)N(Cc1ccc(Cl)cc1)C(=O)c1ccccc1S2(=O)=O)N1CCCCCC1 | / | -13.6% | / | 6.4% | / | /
CCc1ccc(NC(=O)CSC2=Nc3ccccc3C3=NC(CC(=O)NCc4ccc5c(c4)OCO5)C(=O)N23)cc1 (stereo not given) | / | / | / | -13.1% | / | /
O=c1c(-c2ccccc2)n[nH]c2ccccc12 | 3.55µM* | / | 2.24µM* | 9.53µM* | / | 0.0%
Cc1ccc(NC(=O)C2C(=O)N(C)c3ccccc32)cc1 (stereo not given) | 25.5% | ? | 17.8% | 4.78µM* | -9.8% | 8.7%
O=C1CCC/C1=C/Nc1ccc2c(c1)OCO2 | ? | ? | 10.2% | 16.9µM* | -1.4% | 7.9%
COc1ccc(C(=O)COc2ccc(C)cc2NC(C)=O)cc1 | 1.26µM* | / | 3.55µM* | -9.0% | / | ?
COc1ccc(-c2cc(C(=O)N3CCOCC3)c3cc(C)ccc3n2)cc1 | 0.2% | 1.2% | 5.0% | 16.9µM* | 1.4% | 1.8%
Cc1ccc(O)c(NC(=O)C2CCCCC2)c1 | -0.4% | / | 9.5% | -15.1% | / | 2.3%
Cc1ccc(/C=N/N2CCN(c3ccccn3)CC2)cc1 | ? | 17.7% | 29.5% | 9.53µM* | 3.1% | ?
CCc1noc(C)c1C(=O)OCC(=O)c1ccc(NC(C)=O)cc1F | / | / | / | / | / | 1.9%
CN1CCN(c2ncnc3c2cnn3-c2cccc(Cl)c2)CC1 | / | / | / | 13.5µM* | / | /
C=CCn1c(C)cc(C(=O)CSc2nnc(NCc3ccccc3)s2)c1C | 10.9% | 3.0% | 6.7% | 16.9µM* | -0.2% | 13.5%
COC(=O)c1ccccc1NC(=O)Nc1ccc(C(=O)N2CCCC2)cc1 | 1.2% | -7.3% | 8.9% | 1.7% | -10.6% | -1.7%
O=C(Nc1nc2ccccc2[nH]1)c1cccc([N+](=O)[O-])c1 | 1.41µM* | 11.2µM* | 3.55µM* | ? | -7.0% | 8.8%
Brc1ccc(/C=N/Nc2nc3ccccc3o2)cc1 | 1.12µM* | / | 1.58µM* | 1.51µM* | / | ?
Cc1[nH]n(-c2ccccc2)c(=O)c1/C=N\NC(=O)C1COc2ccccc2O1 (stereo not given) | ? | -56.4% | ? | 1.9µM* | -0.5% | ?
CC1(C)NC(=O)N(CCOCCOc2ccc3ccccc3c2Br)C1=O | 9.4%[1.84 µM] | 6.7% | 19.0% | ? | -1.2% | ?
CSc1ccccc1NC(=O)C1CC(c2c(F)cccc2Cl)=NO1 (stereo not given) | 16.3% | / | 13.6% | 16.9µM* | / | ?
Cc1cccc(NC(=O)Nc2ccccc2)n1 | ? | / | ? | 12µM* | / | ?
COc1ccc(/C=C2\Sc3ccc(C(=O)NCC4CCCO4)cc3N(C)C2=O)cc1 (stereo not given) | -4.3% | / | 1.6% | ? | / | 0.8%
Cc1csc(NC(=O)c2ccc(N3CCCC3=O)cc2)n1 | 0.316µM* | 0.562µM* | ? | 1.9µM* | 12.6µM* | 0.651µM*
Clc1ccccc1-c1nnc(-c2ccccc2CNc2ccc(Br)cc2)o1 | / | 1.3% | / | -17.1% | / | /
SMILES | Rab9 promoter act | SMN2 splice up | NPC1 promoter act | FLuc modulator | Luc counter | ELG1 genotoxic
O=C(NNc1ncnc2c1cnn2-c1ccccc1)c1cccs1 | 0.8% | -0.1% | -1.8% | ? | 1.0% | 13.8%
CCn1cc(/C=N/NC(=O)c2ccc3c(c2)OCO3)c(C)n1 | -3.0% | ? | 5.2% | ? | -5.5% | 2.5%
NC(=O)c1cccc(-c2noc(-c3ccccc3F)n2)c1 | 0.794µM* | / | 0.891µM* | 2.69µM* | / | ?
CCn1c(=NC(=O)c2ccco2)sc2cccc(F)c21 | 10.0% | 15.8µM* | 5.1% | 16.9µM* | 3.3% | 14.6µM*
Cc1cccc(NS(=O)(=O)c2ccc(C)c(C(=O)OCC(=O)Nc3cc(C)on3)c2)c1 | -0.3% | 20µM* | 0.3% | 2.5% | -7.4% | -5.1%
O=C(NCc1cccs1)c1cc(-c2cccs2)on1 | 3.55µM* | ? | 3.55µM* | ? | -4.2% | ?
CCn1c(SCC(=O)Nc2nc(-c3ccc(C)cc3)cs2)nnc1-c1ccccc1O | -18.4% | -100.2% | -7.8% | ? | 2.1% | -0.1%
CCc1nc2cc(Cl)c(Cl)cc2nc1CC | -1.1% | / | -2.4% | -2.5% | / | -0.5%
C=CCn1c(SCC(=O)NCCOC)nnc1-c1cc2c(s1)CCC(CC)C2 (stereo not given) | -7.2% | 10.9% | -4.2% | 9.53µM* | 4.4% | -1.2%
C[C@@](N)(/C=C\c1ccccc1)C(=O)O | / | -4.6%[9.22 µM] | / | / | -1.7%[7.66 µM] | /
CCOc1ccc2nc(SCC(=O)Nc3ncccn3)[nH]c2c1 | -5.3% | -5.9% | -0.1% | ? | -5.0% | 1.5%
CC(=O)c1sc(Nc2nc3ccc(F)cc3s2)nc1C | 1.78µM* | 12.6µM* | 2.82µM* | 3.38µM* | -6.0% | 2.8%
Cc1ccc(Cl)cc1-n1c(=O)cc(N2CCN(c3ccccc3)CC2)[nH]c1=O | / | / | / | -13.6% | / | /
O=C(Nc1nc2ccccc2s1)c1ccc([N+](=O)[O-])o1 | ? | / | ? | 6.75µM* | / | 6.6%
O=C(Cc1nc2ccccc2[nH]1)c1ccc(Cl)cc1 | 2.51µM* | / | 2.51µM* | 6.01µM* | / | 16.0%
COc1ccccc1N1CCN(c2ccc(-c3ccccc3)nn2)CC1 | 0.282µM* | ? | ? | 0.757µM* | 8.91µM* | ?
CC(=O)c1cc(NC(=O)c2ccc(C)cc2)c(=O)oc1C | -1.6% | / | -1.6% | 16.9µM* | ? | ?
CCn1c2ccccc2c2cc(/C(C)=N/O)ccc21 | -3.5% | -24.8% | -4.4% | -21.2% | -1.7% | 0.7%
O=C(Oc1ccc2ccccc2c1)c1ccccc1 | -2.3% | -12.2% | -0.2% | 2.39µM* | 15.9% | ?
COc1cc(/C=C\C(=O)N2CCC=CC2=O)cc(OC)c1OC | / | -49.5%[20.6 µM] | / | / | 0.4%[17.1 µM] | /
O=C(NCc1ccc(Cl)cc1)C(=O)c1cn(CC(=O)N2CCOCC2)c2ccccc12 | -1.7% | / | -2.6% | -16.8% | / | 5.7%
Cc1nc(-c2coc3cc(OCC(=O)O)ccc3c2=O)cs1 | -10.0% | -6.2% | -4.9% | 1.9µM* | ? | -9.0%
CCc1cc2cc(C(=O)Nc3ccccc3F)sc2s1 | 1.78µM* | ? | 2.24µM* | 0.757µM* | -12.6% | 1.16µM*
C[C@H](CCC(=O)O)C1CC[C@H]2C3CC[C@@H]4C[C@H](O)CC[C@]4(C)C3C[C@H](O)[C@]12C (stereo not given in full) | / | -13.9% | / | / | / | /

High-throughput results (PubChem)
